Screening data: PubChem, Broad Institute
This is one part of a sample in which hits are shown more often than they occur.
Tgondii IFNg: blocks Toxoplasma gondii growth in the presence of IFN-gamma | 69,000 compounds, 3.8% hits | Toxoplasma gondii growth in IFN-gamma-treated host cells; hits give low values | activity change, negative = inhibition, % (test concentration not listed); in the data active means activity change below about -70%, passing the limit was not always enough;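 further: host cells are HeLa cells infected with Toxoplasma gondii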
* marks the source's active call; other numbers are inactive results; i = inactive.

SMILES	Tgondii IFNg
COc1cc2c(cc1OC)CN(CCc1ccc(NC(=O)c3cccc4c(=O)c5cccc(OC)c5[nH]c34)cc1)CC2	-83.9*
COc1cc(Cl)c(C)cc1NC(=O)Cn1ncc2c(N3CCN(c4ccccn4)CC3)ncnc21	103.5
CCN1CCC2(CC1)OC(=O)C(C)=C2C(=O)Nc1c(C)cc(C)cc1C	80.4
CCS(=O)(=O)N1CSC[C@@H]1C(=O)NCCc1csc(-c2ccccc2)n1	14.0
CN(C)CCNC(=O)c1cc(-c2cnc(-c3cccc(F)c3)nc2)cn1C	-95.1*
CC(=O)N1CCO[C@]2(CCC[C@H]2COCC(=O)N2CCCC2)C1	-69.5
CC1=NOC(C(=O)NCc2cnn3ccccc23)C1 (centres undefined)	-26.4
COc1cccc(COC2CN(Cc3ccccn3)C(=O)CN(C(=O)c3cncs3)C2)c1 (centres undefined)	13.0
O=C(Nc1ccccc1OCc1ccccn1)c1cnc(-c2ccc(Cl)cc2)nc1	-40.2
CN1CCN(Cc2cnc3n2CCN(CC2CCOCC2)C3)CC1	-49.9
Nc1cc(-c2cnc3ccccc3n2)c2cc[nH]c2n1	-90.3*
COc1ccccc1-c1ccc2c(c1)O[C@H](CN(C)CC1CCOCC1)[C@@H](C)CN([C@@H](C)CO)S2(=O)=O	-19.2
Cc1ccc(-c2nc3c(s2)CN(C(=O)Nc2cc(C)ccc2C)CC3)cc1	-34.8
Nc1nccc(/C=C/c2c(F)cccc2Cl)n1	-73.9*
CN(C)C1CCN(C(=O)c2cc(-c3cnc(-c4cccc(F)c4)nc3)cn2C)CC1	-24.6
O=C(c1ccn[nH]1)N1CCC2(CC(=O)N(c3ccc(F)cc3)C2)C1 (centres undefined)	-92.1*
CN1C[C@@H]2CC[C@H](CC1=O)N2C(=O)c1nc2ccccc2[nH]c1=O	-1.1
Cc1nc(N2CCOC(C(F)(F)F)C2)c2ccsc2n1 (centres undefined)	-7.2
Cc1ccc(-c2nc(C)c(CCNC(=O)C(C)(C)C)s2)cc1	i
O=S(=O)(c1ccc(F)cc1F)n1nccc1-c1ccc(-c2ccc(F)cc2F)o1	-110.8*
Cc1cc(C)cc(NC(=O)C(=O)NCCc2csc(-c3ccc(C(F)(F)F)cc3)n2)c1	97.6
CC(C)(C)c1cc(-c2csc(-c3ccc(Cl)cc3)n2)cc(C(C)(C)C)c1O	58.0
COCCCNC(=O)c1nc(-c2ccc(Cl)cc2)n2c1CCCCC2	-49.6
CC(=O)Oc1cccc(-c2csc(-n3nc(C(F)(F)F)cc3-c3ccc(Cl)cc3)n2)c1	-93.2*
Cc1ccc(C2c3[nH]c4ccccc4c3CCN2C(=O)c2ccccc2F)cc1 (centres undefined)	-130.5*
SMILES	Tgondii IFNg
CN(C)C(=O)c1ccc2nnc3ncn(Cc4ccccc4)c3c2c1	-45.5
COc1cc(C(=O)NCCCCCC(=O)O)cc(OC)c1OC	5.5
CCS(=O)(=O)N1C[C@@H]2COC[C@@]2(Cc2nnc(C3CC3)o2)C1	-8.3
C=CCn1cnc(-c2ccccc2)c1-c1ccc2onc(C)c2c1	-0.7
FC(F)(F)c1cccc(-n2nnnc2CSc2ccccn2)c1	-10.2
CCOc1ccc(-c2nc3c(s2)CN(S(=O)(=O)c2cccc(F)c2)CC3)cc1	33.3
S=C(Nc1ccc(Cl)cc1Cl)NC(Cn1ccnc1)c1ccccc1 (centres undefined)	-35.4
Cc1ccc(-c2coc(-c3ccc(NC(=O)c4cccs4)cc3)n2)c(C)c1	-38.7
Cc1ccc(-c2coc(-c3ccc(NS(=O)(=O)c4cccc(Cl)c4)cc3)n2)c(C)c1	-38.7
CNC(=O)c1ccc(-c2cccc(-n3cccn3)c2)s1	85.6
COc1ccc(S(=O)(=O)Nc2ccc3c(c2)C(=O)N([C@@H](C)CO)C[C@@H](C)[C@H](CN(C)C(=O)Nc2c(C)noc2C)OCCCC[C@@H](C)O3)cc1	79.5
Cc1nc(N)nc(C)c1CCC(=O)Nc1cccc(Cn2cccn2)c1	-1.9
COc1ccc(C(=O)Nc2ccc(-c3nc(-c4ccc(C)cc4C)co3)cc2)cc1	18.0
Cc1cccc(NC(=O)Cn2ncc3c(N4CCN(c5ccccn5)CC4)ncnc32)c1	87.5
CCc1ccccc1NC(=O)Cn1ncc2c(N3CCN(c4ccccn4)CC3)ncnc21	-56.5
COc1ccc(CNC(=O)Cn2c(N)nc(C)c(C)c2=O)cc1	-29.0
COC(=O)c1cccc(NC(=O)N2CCC(c3nc(C(=O)N(C)C)c(C)o3)CC2)c1	54.9
C[C@H](CO)N1C[C@H](C)[C@@H](CN(C)CC2CC2)OCCCC[C@H](C)Oc2ccc(NC(=O)c3ccccc3)cc2C1=O	92.3
CCOc1ccc(S(=O)(=O)N2CCC(c3nc(C(=O)N(C)C)c(C)o3)CC2)cc1	71.8
Cc1ccc(C2(O)CCN(C(=O)C3CCCN(CC(N)=O)C3)CC2)nc1 (centres undefined)	16.0
Cc1onc(C(C)C)c1C(=O)N1CCC(c2cc(C(F)(F)F)c3c(N)[nH]nc3n2)CC1	-75.3*
c1ccc(CSc2nnc3c(n2)[nH]c2ccccc23)cc1	-68.0
COc1ncccc1NC(=O)c1cc(-c2cnc(N3CCCC3)nc2)cn1CC1CC1	-45.1
Cn1c(CNC(=O)Cn2c(=O)cc(C(=O)N3CCCCC3)c3ccccc32)nc2ccccc21	12.6
CC(=O)C(C)(C)OC(=O)NCc1cccs1	31.6
SMILES	Tgondii IFNg
CCS(=O)(=O)N1CCc2nc(-c3cccc(F)c3)nc(NC3CC3)c2C1	-34.8
O=C(c1ccc(-n2ccnc2)cc1)N1CC(c2ccccn2)C1	75.3
COc1ccc(C)cc1NC(=O)Cn1ncc2c(N3CCCCCC3)ncnc21	-90.8*
Cc1ccc(C2c3[nH]c4ccccc4c3CCN2C(=O)c2ccccc2)cc1 (centres undefined)	i
Cc1cc(CN(C)Cc2c(-c3ccccc3)nn(C)c2C)n[nH]1	6.2
O=C(Cc1ccsc1)N1CCC2(CC1)N=C(COc1ccccc1)NC2=O	32.1
COC(=O)c1cc(NC(=S)NC(=O)c2ccc(Cl)cc2)cc(C(=O)OC)c1	6.3
CCOc1ccccc1NC(=O)c1nnn(Cc2nc(-c3cc(Br)ccc3OC)oc2C)c1C	-31.8
Cc1ccc(C(=O)Nc2ccc(NC(=O)CCN3CCCO3)cc2)o1	-49.1
O=C(O)c1ccc(NS(=O)(=O)c2cccc(C(=O)O)c2)cc1	-4.1
O=C(NC1CCNCC1)c1[nH]ncc1NC(=O)c1c(Cl)cccc1Cl	-72.1*
CCN1CCc2noc(C3CCN(C(=O)c4csc(NC(C)=O)n4)CC3)c2C1	32.4
Cc1nc(-c2cccc(F)c2)sc1CCNC(=O)c1ccc(Br)cc1	-50.1
O=S(=O)(c1ccccc1F)N1CCC(c2nc3ccc(-c4ccncc4)cn3n2)CC1	-28.0
Cc1cc(C)nc(Nc2n[nH]c(COc3ccc4ccccc4c3)n2)n1	-43.9
O=C(C1CCOC1)N1CCc2ncnc(NC3CC3)c2CC1 (centres undefined)	-0.1
Cc1c[nH]c(CN2CCCC(CCc3ccccc3F)C2)c(C)c1=O (centres undefined)	-89.2*
O=C(C1CC1)N1CCC2(COCc3cnc(NCC4CC4)nc32)C1 (centres undefined)	241.4
Cc1ccc(Cc2c(C)[nH]n(-c3nc4ccccc4[nH]3)c2=O)cc1	-98.5*
CCn1c(C2CCN(C(=O)CC3=CCNCC3)CC2)n[nH]c1=O	2.4
Cn1c2ccccc2c2c3c(c4c5ccccc5n(CCC#N)c4c21)CNC3=O	-62.5
CC(C)NC(=O)C1CCC2(CCN(c3ncccn3)CC2)CO1 (centres undefined)	-67.9
CCCCC(=O)N1CCC2(CC1)Nc1ccc(Cl)cc1-n1cccc12	-108.2*
Nc1cc(-c2ccc(C3(O)CCNCC3)cc2)c2cc[nH]c2n1	75.5
COc1cc(-c2ccc(=O)[nH]n2)ccc1OC(F)F	-87.5*
CC(=O)N1Cc2ccnn2CC(C(=O)Nc2nc(C)cs2)C1 (centres undefined)	105.4
CCCN1C(=O)CCc2cc(NC(=O)CCOC)ccc21	7.1
